In ChEMBL document CHEMBL1961873, “Compounds: GSK PKIS; Assays: Nanosyn kinase panel” (2012) one finds inhibition data, which are given here for six compounds.

Assay [1] concerns the target Mitogen-activated protein kinase kinase kinase kinase 4 (Homo sapiens) (UniProt O95819). The following applies: at 1 µM.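 Further: reported figure is an averaged inhibition value.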
For assay [2], the target named is Dual specificity mitogen-activated protein kinase kinase 1 (Homo sapiens) (UniProt Q02750). The following applies: at 0.1 µM.
Dual specificity mitogen-activated protein kinase kinase 1 (Homo sapiens), sequence (Q02750 whole entry): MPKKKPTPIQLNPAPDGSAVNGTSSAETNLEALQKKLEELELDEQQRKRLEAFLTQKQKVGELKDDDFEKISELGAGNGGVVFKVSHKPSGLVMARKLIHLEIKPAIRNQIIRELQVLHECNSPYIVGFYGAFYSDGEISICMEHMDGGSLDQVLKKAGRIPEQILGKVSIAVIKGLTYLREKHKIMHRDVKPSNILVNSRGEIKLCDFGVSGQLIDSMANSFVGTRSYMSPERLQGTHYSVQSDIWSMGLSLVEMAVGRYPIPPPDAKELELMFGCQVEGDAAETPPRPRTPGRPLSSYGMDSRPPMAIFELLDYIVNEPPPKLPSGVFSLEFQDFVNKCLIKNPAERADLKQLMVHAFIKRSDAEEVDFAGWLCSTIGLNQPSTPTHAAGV
For assay [3] the target is unchanged. The following applies: at 1 µM.
For assay [4], the target named is Misshapen-like kinase 1 (Homo sapiens) (UniProt Q8N4C8). Particulars: at 0.1 µM.
For assay [5] the target is unchanged. The following applies: at 1 µM.
The target of assay [6] is T1, Serine/threonine-protein kinase 4 (Homo sapiens) (UniProt Q13043).
T1 sequence (whole entry): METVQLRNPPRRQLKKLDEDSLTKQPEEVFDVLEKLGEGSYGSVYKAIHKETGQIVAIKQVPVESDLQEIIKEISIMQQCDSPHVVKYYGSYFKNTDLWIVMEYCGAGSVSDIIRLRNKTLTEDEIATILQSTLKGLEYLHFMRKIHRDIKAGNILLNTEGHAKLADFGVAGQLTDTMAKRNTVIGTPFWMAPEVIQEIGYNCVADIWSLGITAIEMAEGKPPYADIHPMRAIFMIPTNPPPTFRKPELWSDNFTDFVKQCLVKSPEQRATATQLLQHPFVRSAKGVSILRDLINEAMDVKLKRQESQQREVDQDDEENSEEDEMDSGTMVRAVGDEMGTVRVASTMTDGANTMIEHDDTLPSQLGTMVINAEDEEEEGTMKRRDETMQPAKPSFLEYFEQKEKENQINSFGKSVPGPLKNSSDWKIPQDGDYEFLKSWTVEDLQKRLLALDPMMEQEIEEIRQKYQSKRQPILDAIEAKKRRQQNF
The following applies: at 0.1 µM.

The target in assay [7] is T1, Serine/threonine-protein kinase 4 (Homo sapiens). The following applies: at 1 µM.
For assay [8], the target named is T2, Serine/threonine-protein kinase 3 (Homo sapiens) (UniProt Q13188).
T2 sequence (whole entry): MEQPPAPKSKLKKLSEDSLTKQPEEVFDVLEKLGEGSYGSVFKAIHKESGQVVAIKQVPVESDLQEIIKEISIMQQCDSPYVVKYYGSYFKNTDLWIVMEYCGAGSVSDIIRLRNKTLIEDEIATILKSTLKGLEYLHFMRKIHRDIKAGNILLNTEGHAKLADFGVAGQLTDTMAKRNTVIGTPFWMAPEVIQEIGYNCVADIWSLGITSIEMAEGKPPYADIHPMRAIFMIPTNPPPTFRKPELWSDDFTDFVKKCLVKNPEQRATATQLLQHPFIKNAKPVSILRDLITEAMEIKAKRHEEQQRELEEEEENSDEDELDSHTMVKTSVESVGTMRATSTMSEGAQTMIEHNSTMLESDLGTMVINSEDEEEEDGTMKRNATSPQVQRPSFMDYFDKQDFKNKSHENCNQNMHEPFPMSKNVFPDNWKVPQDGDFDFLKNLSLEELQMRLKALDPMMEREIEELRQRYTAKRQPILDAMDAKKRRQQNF
Particulars: at 0.1 µM.

For assay [9], the target named is T2, Serine/threonine-protein kinase 3 (Homo sapiens). Particulars: at 1 µM.
Assay [10] deals with Serine/threonine-protein kinase 26 (Homo sapiens) (UniProt Q9P289). Particulars: at 0.1 µM.
Assay [11] has the same target. Particulars: at 1 µM.
Assay [12] has as its target Serine/threonine-protein kinase PAK 1 (Homo sapiens) (UniProt Q13153). Particulars: at 0.1 µM.
For assay [13] the target is unchanged. Particulars: at 1 µM.
Assay [14] concerns the target Serine/threonine-protein kinase PAK 2 (Homo sapiens) (UniProt Q13177). Particulars: at 0.1 µM.
The target is the same in assay [15]. Particulars: at 1 µM.
Assay [16] deals with Serine/threonine-protein kinase PAK 3 (Homo sapiens) (UniProt O75914). The following applies: at 0.1 µM.
Serine/threonine-protein kinase PAK 3 (Homo sapiens), sequence (O75914 whole entry, looked up): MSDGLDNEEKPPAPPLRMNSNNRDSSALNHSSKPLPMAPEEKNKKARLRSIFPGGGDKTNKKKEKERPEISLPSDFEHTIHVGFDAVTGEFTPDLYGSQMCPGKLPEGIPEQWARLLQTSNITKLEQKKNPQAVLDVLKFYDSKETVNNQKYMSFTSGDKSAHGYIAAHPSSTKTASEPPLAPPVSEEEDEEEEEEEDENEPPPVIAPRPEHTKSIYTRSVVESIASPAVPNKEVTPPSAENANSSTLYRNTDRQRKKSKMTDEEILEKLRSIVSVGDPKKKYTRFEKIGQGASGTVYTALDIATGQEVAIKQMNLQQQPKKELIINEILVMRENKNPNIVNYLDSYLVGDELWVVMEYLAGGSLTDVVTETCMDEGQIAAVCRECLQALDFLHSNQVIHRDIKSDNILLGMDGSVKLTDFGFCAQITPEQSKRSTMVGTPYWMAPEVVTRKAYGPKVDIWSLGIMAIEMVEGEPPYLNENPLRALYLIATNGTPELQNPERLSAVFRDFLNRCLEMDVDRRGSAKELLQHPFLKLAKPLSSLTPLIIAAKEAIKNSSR
The target is the same in assay [17]. Particulars: at 1 µM.
Assay [18] has as its target Serine/threonine-protein kinase PAK 5 (Homo sapiens) (UniProt Q9P286). Particulars: at 0.1 µM.
Assay [19] has the same target. The following applies: at 1 µM.
For assay [20], the target named is Serine/threonine-protein kinase PAK 6 (Homo sapiens) (UniProt Q9NQU5). The following applies: at 0.1 µM.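 Further: mean PAK6 inhibition reported from the GSK PKIS screen.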
Serine/threonine-protein kinase PAK 6 (Homo sapiens), sequence (Q9NQU5 whole entry, looked up): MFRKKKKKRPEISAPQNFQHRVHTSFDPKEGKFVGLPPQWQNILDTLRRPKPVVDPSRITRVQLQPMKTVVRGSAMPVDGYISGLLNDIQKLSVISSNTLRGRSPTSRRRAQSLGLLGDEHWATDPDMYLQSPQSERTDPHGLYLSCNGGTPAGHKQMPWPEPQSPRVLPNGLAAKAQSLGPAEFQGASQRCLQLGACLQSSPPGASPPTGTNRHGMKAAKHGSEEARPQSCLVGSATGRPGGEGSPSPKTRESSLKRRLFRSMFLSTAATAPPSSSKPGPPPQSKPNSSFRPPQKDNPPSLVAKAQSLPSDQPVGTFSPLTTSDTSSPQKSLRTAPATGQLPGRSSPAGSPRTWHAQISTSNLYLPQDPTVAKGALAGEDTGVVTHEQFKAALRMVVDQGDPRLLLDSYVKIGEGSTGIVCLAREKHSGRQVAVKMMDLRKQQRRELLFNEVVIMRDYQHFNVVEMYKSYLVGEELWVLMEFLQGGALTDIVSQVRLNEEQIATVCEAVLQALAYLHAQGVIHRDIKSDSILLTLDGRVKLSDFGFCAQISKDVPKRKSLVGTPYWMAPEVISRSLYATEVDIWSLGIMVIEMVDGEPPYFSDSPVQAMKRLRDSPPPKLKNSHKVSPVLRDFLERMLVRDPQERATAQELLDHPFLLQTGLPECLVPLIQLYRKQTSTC

Structures are written as SMILES.

Serine/threonine-protein kinase PAK 1 (Homo sapiens), sequence (Q13153 whole entry): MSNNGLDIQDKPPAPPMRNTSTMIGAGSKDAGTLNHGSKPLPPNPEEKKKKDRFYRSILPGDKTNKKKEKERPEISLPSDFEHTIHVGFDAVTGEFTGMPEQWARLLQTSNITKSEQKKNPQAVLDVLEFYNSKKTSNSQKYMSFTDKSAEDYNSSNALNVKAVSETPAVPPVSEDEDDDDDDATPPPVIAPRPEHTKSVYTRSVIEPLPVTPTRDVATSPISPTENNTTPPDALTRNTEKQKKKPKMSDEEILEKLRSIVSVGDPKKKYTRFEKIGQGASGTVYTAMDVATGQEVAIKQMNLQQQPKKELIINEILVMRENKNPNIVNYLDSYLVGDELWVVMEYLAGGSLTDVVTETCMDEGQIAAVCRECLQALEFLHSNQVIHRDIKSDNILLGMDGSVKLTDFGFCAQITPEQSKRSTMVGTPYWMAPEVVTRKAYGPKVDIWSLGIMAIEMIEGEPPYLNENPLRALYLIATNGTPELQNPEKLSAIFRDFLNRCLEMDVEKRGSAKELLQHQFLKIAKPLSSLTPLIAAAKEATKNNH
Serine/threonine-protein kinase PAK 5 (Homo sapiens), sequence (Q9P286 whole entry, looked up): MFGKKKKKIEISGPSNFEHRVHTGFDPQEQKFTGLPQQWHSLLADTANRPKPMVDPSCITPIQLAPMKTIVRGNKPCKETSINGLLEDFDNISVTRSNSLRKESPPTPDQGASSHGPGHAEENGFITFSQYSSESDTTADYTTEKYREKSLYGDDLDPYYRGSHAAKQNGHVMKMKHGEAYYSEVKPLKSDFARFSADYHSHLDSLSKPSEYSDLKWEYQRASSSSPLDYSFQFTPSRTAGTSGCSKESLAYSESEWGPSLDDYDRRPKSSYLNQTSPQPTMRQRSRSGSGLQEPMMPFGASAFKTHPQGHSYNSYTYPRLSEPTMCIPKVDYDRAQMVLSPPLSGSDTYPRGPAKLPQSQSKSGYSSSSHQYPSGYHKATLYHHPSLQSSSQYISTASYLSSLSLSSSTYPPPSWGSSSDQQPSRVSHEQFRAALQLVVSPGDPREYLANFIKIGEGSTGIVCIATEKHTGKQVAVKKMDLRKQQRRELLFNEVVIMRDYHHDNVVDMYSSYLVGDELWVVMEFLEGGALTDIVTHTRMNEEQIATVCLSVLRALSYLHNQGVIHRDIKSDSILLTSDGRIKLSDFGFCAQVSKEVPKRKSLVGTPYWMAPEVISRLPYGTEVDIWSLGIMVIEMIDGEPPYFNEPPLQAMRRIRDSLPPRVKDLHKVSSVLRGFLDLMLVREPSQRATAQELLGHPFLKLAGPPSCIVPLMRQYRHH
Serine/threonine-protein kinase PAK 2 (Homo sapiens), sequence (Q13177 whole entry): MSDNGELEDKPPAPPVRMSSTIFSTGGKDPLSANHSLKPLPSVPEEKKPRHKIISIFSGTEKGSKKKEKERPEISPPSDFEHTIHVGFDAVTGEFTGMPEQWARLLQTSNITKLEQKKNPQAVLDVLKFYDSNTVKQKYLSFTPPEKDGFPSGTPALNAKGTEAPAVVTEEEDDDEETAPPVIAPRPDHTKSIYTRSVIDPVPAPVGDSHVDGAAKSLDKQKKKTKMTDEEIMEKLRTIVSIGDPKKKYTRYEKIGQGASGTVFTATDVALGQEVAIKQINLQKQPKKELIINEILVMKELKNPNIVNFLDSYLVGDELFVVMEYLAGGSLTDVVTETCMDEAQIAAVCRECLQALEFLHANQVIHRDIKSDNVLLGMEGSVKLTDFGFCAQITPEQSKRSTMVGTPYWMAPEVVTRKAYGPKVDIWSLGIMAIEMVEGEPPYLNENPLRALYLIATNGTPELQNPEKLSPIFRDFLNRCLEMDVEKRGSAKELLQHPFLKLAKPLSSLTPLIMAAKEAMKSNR
Mitogen-activated protein kinase kinase kinase kinase 4 (Homo sapiens), sequence (O95819 2-1239 limits assumed): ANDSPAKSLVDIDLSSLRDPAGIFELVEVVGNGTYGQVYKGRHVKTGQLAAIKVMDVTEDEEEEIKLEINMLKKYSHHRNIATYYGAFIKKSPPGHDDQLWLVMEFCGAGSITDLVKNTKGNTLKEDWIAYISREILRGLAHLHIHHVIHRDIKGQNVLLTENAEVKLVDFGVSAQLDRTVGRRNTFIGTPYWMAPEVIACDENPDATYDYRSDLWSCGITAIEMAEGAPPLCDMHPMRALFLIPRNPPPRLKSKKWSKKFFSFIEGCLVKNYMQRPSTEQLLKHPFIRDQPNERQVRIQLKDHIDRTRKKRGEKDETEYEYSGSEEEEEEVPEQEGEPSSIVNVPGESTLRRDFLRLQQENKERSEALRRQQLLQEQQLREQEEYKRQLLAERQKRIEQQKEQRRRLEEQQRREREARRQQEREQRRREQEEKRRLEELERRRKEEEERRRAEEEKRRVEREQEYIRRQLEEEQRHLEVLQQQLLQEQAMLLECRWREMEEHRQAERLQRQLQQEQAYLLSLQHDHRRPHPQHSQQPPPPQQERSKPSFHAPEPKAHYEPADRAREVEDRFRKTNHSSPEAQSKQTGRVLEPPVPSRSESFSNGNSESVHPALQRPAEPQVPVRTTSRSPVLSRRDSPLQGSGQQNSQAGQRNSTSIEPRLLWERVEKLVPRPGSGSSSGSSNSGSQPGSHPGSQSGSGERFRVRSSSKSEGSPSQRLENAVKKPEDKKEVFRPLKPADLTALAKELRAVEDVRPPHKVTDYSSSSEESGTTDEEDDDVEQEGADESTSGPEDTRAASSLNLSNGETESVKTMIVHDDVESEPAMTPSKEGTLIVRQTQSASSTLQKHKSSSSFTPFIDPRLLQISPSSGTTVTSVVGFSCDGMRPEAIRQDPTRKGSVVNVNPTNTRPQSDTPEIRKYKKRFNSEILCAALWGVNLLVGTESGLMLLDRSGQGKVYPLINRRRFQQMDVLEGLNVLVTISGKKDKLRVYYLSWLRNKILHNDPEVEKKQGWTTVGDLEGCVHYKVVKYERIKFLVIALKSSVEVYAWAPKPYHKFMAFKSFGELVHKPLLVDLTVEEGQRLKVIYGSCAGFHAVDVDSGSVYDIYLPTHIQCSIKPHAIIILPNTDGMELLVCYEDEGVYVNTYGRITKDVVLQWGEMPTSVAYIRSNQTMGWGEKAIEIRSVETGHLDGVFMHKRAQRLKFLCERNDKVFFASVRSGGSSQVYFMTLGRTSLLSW

Take `COc1ccc(-c2oc3ncnc(N)c3c2-c2ccc(NC(=O)Nc3cc(C(F)(F)F)ccc3F)cc2)cc1`: the inhibition was 10.1% in assay [1]; 6.74% in assay [2]; 7.26% in assay [3]; 6.56% in assay [4]; 6.71% in [5]; 12.5% in assay [6]. Further, the inhibition in assay [7] amounted to 19.3%; in assay [8], 12.7%; in assay [9] it was 18.3%; in [10], 0.51%; in [11], 0.01%; in [12], 6.65%. In addition, the inhibition in assay [13] worked out at 5.48%; in assay [14] it was 3.2%; in [15], 3.66%; in assay [16], 4.72%; in assay [17] it was 4.39%; in assay [18], 16.8%. Besides, the inhibition in assay [19] was 0.17%; in assay [20], 2.23%.
On to `CS(=O)(=O)CCNCc1coc(-c2ccc3ncnc(Nc4ccc(OCc5ccccc5)cc4)c3c2)c1`, for which the inhibition in assay [1] came to 7.26%; in [2] it was 2.33%; in [3], 3.36%; in assay [4], 5.08%; in assay [5], 4.66%; in [6] it was 2.75%. In addition, the inhibition in [7] was 3.41%; in assay [8] it was 4.25%; in assay [9] it was 3.71%; in assay [10], -2.22%; in assay [11], 2.64%; in [12], 2.37%. Besides, the inhibition turned out to be 4.92% in assay [13]; 0.82% in assay [14]; 0.14% in [15]; 3.37% in assay [16]; 3.31% in assay [17]; 3.59% in assay [18]. The inhibition was 3.38% in assay [19] and -4% in assay [20].
On to `CCn1c(-c2nonc2N)nc2cnc(Oc3cccc(NC(=O)c4ccc(N(C)C)cc4)c3)cc21`, for which the inhibition is 29.4% in [1]; 1.11% in assay [2]; 2.61% in assay [3]; 3.19% in assay [4]; 28.2% in [5]; -0.06% in [6]. For the same compound, the inhibition was 1.47% in assay [7]; 0.98% in assay [8]; 2.32% in [9]; -1.48% in [10]; 0.84% in assay [11]; 3.97% in [12]. Also, the inhibition came out at 6.82% in assay [13]; 0.04% in assay [14]; 0.22% in assay [15]; 1.76% in assay [16]; 2.25% in assay [17]; 2.13% in assay [18]. Besides, the inhibition is -2.93% in assay [19] and 2.57% in assay [20].
On to `Cc1ccc(O)cc1Nc1ccnc2cc(-c3ccccn3)ccc12`, for which the inhibition in assay [1] is 75.5%; in assay [2], 6.05%; in [3], 4.87%; in [4], 21.3%; in [5], 65.2%; in assay [6] it was 7.99%. Also, the inhibition in assay [7] was 8.81%; in assay [8], 8.56%; in assay [9], 6.61%; in assay [10], -2.79%; in assay [11], -0.53%; in assay [12] it was 7.92%. The inhibition in assay [13] is 8.64%; in assay [14] it was 3.37%; in assay [15], 2.71%; in assay [16], 4.92%; in assay [17], 5%; in assay [18], 3.23%. Also, the inhibition in assay [19] was 0.07%; in assay [20] it was 4.84%.
As to `Clc1ccc(-c2nn3ncccc3c2-c2ccnc(Nc3ccccc3)n2)cc1`, the inhibition in assay [1] worked out at 39.9%; in [2] it was 1.32%; in [3], 2.28%; in assay [4], 5.91%; in assay [5], 33%; in assay [6], 0.77%. Moreover, the inhibition in assay [7] is 0.46%; in assay [8] it was -0.25%; in assay [9], -0.67%; in assay [10] it was 1.4%; in [11], 2.44%; in assay [12] it was 2.29%. Moreover, the inhibition was -0.81% in assay [13]; 1.12% in [14]; -0.15% in [15]; 0.58% in assay [16]; 0.87% in [17]; 7.85% in assay [18]. Moreover, the inhibition in [19] was -0.84%; in assay [20], 7.89%.
Take `CNC(=O)c1cncc(/C=C/c2ccccc2Cl)c1`: the inhibition in assay [1] is 15.2%; in [2] it was -0.39%; in assay [3], 2.24%; in [4], 2.28%; in assay [5], 15.4%; in assay [6], 4.63%. Besides, the inhibition in assay [7] is 7.5%; in assay [8], 5.87%; in assay [9] it was 7.94%; in [10] it was 1.78%; in assay [11] it was 1.7%; in [12], 0.81%. The inhibition is 1.33% in assay [13]; 0.07% in assay [14]; -0.55% in assay [15]; 0.06% in [16]; 0.54% in assay [17]; 6.76% in assay [18]. Further, the inhibition in [19] worked out at 4.3%; in assay [20] it was 8.93%.

A word on the inhibition: it is the relative decrease from the control value, in per cent.
